# High-throughput results (PubChem)
# EBV gp42 block: Epstein-Barr virus gp42 inhibitors, primary screen, biochemical, uHTS, fluorescence polarization | Glycoprotein 42 (Epstein-Barr virus (strain AG876)), Q1HVG2 | Fluorescence polarization binding assay, mP read-out | inhibition, % (tested at 21.74 µM) | 0.42% of 220,000 active | AID 1085, 2008; in the data active means inhibition above about 50%
# Target sequence (Q1HVG2 whole entry, looked up): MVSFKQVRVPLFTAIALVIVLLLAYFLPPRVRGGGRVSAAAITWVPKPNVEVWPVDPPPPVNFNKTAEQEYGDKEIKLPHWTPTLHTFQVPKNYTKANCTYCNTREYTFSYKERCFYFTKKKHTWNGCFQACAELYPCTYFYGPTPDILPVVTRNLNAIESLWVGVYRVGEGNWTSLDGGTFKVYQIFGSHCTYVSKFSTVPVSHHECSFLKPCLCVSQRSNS
# BCLXL inh: inhibitors of human Bcl-xL, primary screen, biochemical, fluorescence polarization, HTS. 0.7% of 320,000 active. inhibition, % at 10.9 µM. GST-Bcl-xL / FITC-Bim BH3 peptide fluorescence polarization. Bcl-2-like protein 1 (Homo sapiens), Q07817;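 active means inhibition above the mean of all tested compounds plus 3 SD, cutoff set per campaign, cut at about 30% in these data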;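 further: 0% = DMSO wells and 100% = unlabeled Bim-BH3 peptide competitor; inhibitors lower millipolarization by displacing the labeled peptide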
# MCL1 BIM primary: inhibitors of MCL1 binding to BIM-BH3, primary screen, biochemical, fluorescence polarization; Induced myeloid leukemia cell differentiation protein Mcl-1 (Homo sapiens), Q07820; GST-MCL1 / FITC-Bim-BH3 fluorescence polarization; inhibition, % at 10.9 µM; 0.68% of 320,000 active; AID 2057, 2009;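 active means inhibition above the mean inhibition of all tested compounds plus 3 SD, set per campaign, cut at about 40% in these data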;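 further: 0% = DMSO wells and 100% = unlabeled Bim-BH3 peptide control; higher means more loss of mP so more displacement of Bim peptide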
# Target sequence (Q07820 whole entry, looked up): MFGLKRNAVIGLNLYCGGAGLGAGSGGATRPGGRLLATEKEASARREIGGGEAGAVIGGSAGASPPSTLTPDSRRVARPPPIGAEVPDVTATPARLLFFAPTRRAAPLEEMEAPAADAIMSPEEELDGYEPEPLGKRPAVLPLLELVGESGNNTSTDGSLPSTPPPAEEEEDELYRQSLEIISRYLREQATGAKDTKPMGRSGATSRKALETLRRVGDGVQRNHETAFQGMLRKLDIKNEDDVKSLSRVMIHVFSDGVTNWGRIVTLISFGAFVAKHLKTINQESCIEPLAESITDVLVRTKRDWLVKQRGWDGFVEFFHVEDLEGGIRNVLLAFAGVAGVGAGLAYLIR
# MEX-5 binding: MEX-5 zinc finger RNA-binding disruptors – biochemical, C. elegans, fluorescence polarization, MLPCN library, primary screen; Zinc finger protein mex-5 (Caenorhabditis elegans), Q9XUB2; MEX-5/FITC-TCR2 RNA binding; stronger effect = lower value; activity score (negative = inhibition of binding), % at 10 µM; 0.38% of 300,000 active; AID 1832, 2009;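 active means inhibition past about -25% in most replicates, and total fluorescence under double the plate's negative control median, limit read from the data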;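 further: 0% = DMSO and -100% = 5 µM competing unlabeled TCR2 RNA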
# GLD-1 RNA inh: GLD-1/TGE RNA complex disruptors, primary screen, biochemical, fluorescence polarization | Female germline-specific tumor suppressor gld-1 (Caenorhabditis elegans), Q17339 | inhibition, % at 5.96 µM | purified GLD-1 + fluorescein TGE RNA | 0.44% of 320,000 active | AID 2280, 2010;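 active means percent inhibition above a per-plate cutoff, the plate mean of test compounds plus 3 SD, cut at about 30% in these data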;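 further: 0% = DMSO wells with GLD-1 and probe and 100% = wells lacking GLD-1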
# Starred values were filed as active, the others as inactive; ? = inconclusive; / = not tested or not shown; + = active, no number. Rows were chosen to be rich in hits. Some 1.3% of all compounds tested hit in one or more screens of this group.
SMILES,EBV gp42 block,BCLXL inh,MCL1 BIM primary,MEX-5 binding,GLD-1 RNA inh
COc1ccc(C(=O)Nc2nnc(CC(=O)N/N=C/c3ccc(O)cc3O)s2)cc1,/,4,4,?,43*
CN1/C(=C\C=C2/C(=O)Oc3ccccc3C2=O)C(C)(C)c2ccccc21,18,47*,8,11,-127
CC(=O)N(C1=C(Cl)C(=O)c2ccccc2C1=O)C1CCCCC1,-24,15,31,-48*,13
COc1ccc2c(c1)c(CC(=O)Nc1cccc(S(N)(=O)=O)c1)c(C)n2C(=O)c1ccc(Cl)cc1,-3,0,-2,-1,3
CN(c1ccc(C(=O)N/N=C/c2cccc([N+](=O)[O-])c2)cc1)S(=O)(=O)c1ccccc1,/,3,3,4,10
NC(=O)c1sc2nc3c(c(-c4ccco4)c2c1N)CCC3,-5,18,28,-1,2
CCOc1ccc(NC(=S)NC(=O)c2cncc(Br)c2)cc1,/,7,7,-1,3
Nc1ccc2c(c1)-c1ccccc1S(=O)(=O)N2,-15,29,38,-41*,19
C=CCn1c(=O)/c(=C\c2ccccn2)s/c1=C(/C#N)C(=O)NCC1CCCO1 (stereo unspecified),3,-1,-5,-28*,4
COc1cc(C(=O)Nc2nc3ccccc3[nH]2)ccc1OC(F)F,-8,73*,-6,2,1
Cc1ccc2c(c1)CC1(CN2C)C(=O)OC2(CCCCC2)OC1=O,-12,33*,6,-2,5
CN1c2ccccc2N(C)C1(C)c1cccc2ccccc12,-77,43*,27,-4,27
COc1ccc(-n2ncc3c2CC(C)(C)CC3NC(=O)CSc2ccccn2)cc1 (stereo unspecified),/,2,6,0,-7
OCCCc1nc2n(n1)C(c1cccs1)C=C(c1ccccc1)N2 (stereo unspecified),142*,177*,+,?,154*
Cc1ccc(/C=C2/NC(=O)N(Cc3ccccc3)C2=O)s1,-64,-24,-84,-20,-52
O=C1CC(c2ccc(F)cc2)CC(O)=C1C=NCCN1CCN(C(=O)Nc2ccccc2)CC1 (stereo unspecified),-13,1,-1,0,5
COC(=O)C1C(=O)C2=C(CC1C)Nc1ccccc1NC2c1ccc(C)s1 (stereo unspecified),-9,-8,4,-1,-10
Cc1nc2ccc(S(=O)(=O)NCC(=O)NCCN3CCCCCC3)cc2s1,-2,41*,42*,0,-7
CCc1ccc(OCc2nnc(SCC(=O)NCc3ccco3)o2)cc1,-7,54*,-5,1,-3
COC(=O)/C(C#N)=C/c1c(Oc2cc(C)cc(C)c2)nc2c(C)cccn2c1=O,-5,1,-3,-41*,3
CC(C)(CO)NCC(O)Cn1cc(C=O)c2ccccc21 (stereo unspecified),1,3,4,0,-1
O=C(Nc1nccs1)C(c1ccccc1)N1CCCC1 (stereo unspecified),65*,4,3,3,4
Cc1ccc(NC(=O)CSc2nnc(-c3cccs3)o2)cc1S(=O)(=O)N(C)C,6,1,9,-5,7
CCN1C(=C(C#N)C#N)C=Cc2cc(C)ccc21,34,25,18,0,41*
CC(C)N(Cc1nccn1C)C(=O)CC1C(=O)NCCN1Cc1ccc(F)cc1 (stereo unspecified),/,10,10,/,10
SMILES,EBV gp42 block,BCLXL inh,MCL1 BIM primary,MEX-5 binding,GLD-1 RNA inh
O=C(CCC1CCCCC1)NC1CCCCC1,/,/,/,/,2
CC1CCCC(NC(=O)CN2CCN(S(=O)(=O)c3cccs3)CC2)C1C (stereo unspecified),/,-5,-8,/,3
O=C(c1ccc([N+](=O)[O-])cc1)n1nc(-c2ccccc2)nc1NCc1ccc(F)cc1,-12,38*,37,1,24
Cc1cc(Cl)cc(C)c1OCC(=O)N1CCN(c2ncccn2)CC1,/,6,1,/,9
CC1=CN2C(=N)/C(=C/c3ccc([N+](=O)[O-])o3)C(=O)N=C2S1,4,35*,31,0,12
O=C(NCCNC(=O)c1cc(OCC(F)(F)F)ccc1OCC(F)(F)F)Nc1ccccc1,-30,-1,2,5,3
Cc1ccc(-c2cc(C(=O)Nc3cc(C)on3)no2)cc1,11,37*,28,0,47*
O=C1C2C3C=CC(C3=C(c3ccccc3)c3ccccc3)C2C(=O)N1Cc1ccccc1 (stereo unspecified),63*,6,4,0,6
CC1CCCCC1NS(=O)(=O)c1ccc2c(c1)CC(=O)N2C (stereo unspecified),/,0,4,0,-8
CN1CCCc2cc(C=O)ccc21,-6,31*,30,-6,4
Cc1ccccc1NC(=O)CON=C(N)c1ccccc1,/,-1,-1,/,-1
Cn1c(SCC2CCCCC2)nnc1-c1ccncc1,-7,-1,1,1,3
CCN(CC)C(=O)CC(c1cc(OC)c(OC)c(OC)c1)c1c(OC)cc(OC)c2c(-c3ccccc3)cc(=O)oc12 (stereo unspecified),99*,6,37,1,-9
CCCOc1ccc(-c2nn(-c3ccccc3)cc2/C=C2\SC(=S)N(C3CCS(=O)(=O)C3)C2=O)cc1 (stereo unspecified),69*,-3,-6,-1,2
Cn1cc(/C=C2\SC(=S)N(NC(=O)c3ccccc3Cl)C2=O)c2ccccc21,87*,35*,17,/,-171
O=C(NCc1ccco1)C(c1cccs1)N(C(=O)C1COc2ccccc2O1)c1cccc(O)c1 (stereo unspecified),20,-1,0,1,4
CC(C)(C)OC(=O)NCCCCC1=CC2=CC(=O)C(C)(O)C(=O)C2=CO1 (stereo unspecified),/,10,20,-9,13
CCCC1=NCCn2cccc21,-14,33*,31,-3,28
O=c1c2ccccc2c(C=Nc2ccccc2O)c(O)n1-c1nccs1,28,37*,30,-13,-17
CC(OC(=O)/C(C#N)=C/c1ccc(N(C)C)cc1)C(=O)N(C)c1ccccc1 (stereo unspecified),/,-71,-100,1,-160
COC(=O)CCC(=O)OC1(C)C(=O)C2=CN(CC3CC3)C(c3ccc(OC)cc3)=CC2=C(Br)C1=O (stereo unspecified),20,33*,35,-18,21
N#CC1CC(c2ccc([N+](=O)[O-])cc2)=NN1c1ccc([N+](=O)[O-])cc1 (stereo unspecified),94*,-38,-73,-14,-19
CCCCCCC(C)OC(=O)c1ccccc1C(=O)O (stereo unspecified),-13,3,-2,0,7
C=CCN1C=C2C(=O)C(C)(OC(=O)c3ccco3)C(=O)C(C=C)=C2C=C1C1CC1 (stereo unspecified),/,32*,32,1,20
O=C(CSc1nnnn1-c1cccc2c1CCCC2)N1CCCC1,-2,3,4,-1,-5
O=C(NCc1cccc(F)c1)c1cccc2c1C(=O)c1ccc(N3CCC(Cc4ccccc4)CC3)cc1S2(=O)=O,/,/,/,/,137*
O=C(NCC1CCCO1)c1nn2c(C(F)(F)F)cc(-c3ccc(Br)o3)nc2c1Br (stereo unspecified),/,3,4,-6,1
